Test results published in the supplement of paper PMC10849652.
The full data set covers some 8,800 targets. This sample favours those with a hit. About 0.5% of all pairs of compound and target were hits. Values without a mark were called inactive.

Legend:
Test in all cases: log2 fold change, soluble protein after heating vs DMSO (PISA); higher = thermal stabilisation; K562 lysate, 10 uM; active = over 0.2 and 3.5 SD of the protein, either way, in both replicates (recomputed)
[1] = compound: NCC(=O)Nc1ccc(-n2nc(C(F)(F)F)cc2-c2ccc3c(ccc4ccccc43)c2)cc1
In short: (§1)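 A 30 min treatment with 10 μM compound was applied to crude K562 extract at 1 mg/mL protein in PBS pH 7.4 with 1 mM MgCl2. Heating for 3 min spanned 48°C-58°C, after which aliquots were pooled, adjusted to 0.5% NP-40 at 4°C and spun at 21,000xg for 90 min. TMTpro 16plex LC-MS/MS of the supernatant, with channel sums equalised, gave values recorded as log-two fold change in thermal stability against solvent controls, from duplicates.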

vorinostat = compound: O=C(CCCCCCC(=O)Nc1ccccc1)NO [vorinostat]
In short: as §1

silmitasertib = compound: O=C(O)c1ccc2c(c1)nc(Nc1cccc(Cl)c1)c1ccncc12 [silmitasertib]
In short: as §1

[2] = compound: O=C1NC(=O)C(c2cnc3ccccn23)=C1c1cn2c3c(cc(F)cc13)CN(C(=O)N1CCCCC1)CC2
In short: as §1

entospletinib = compound: c1cn2cc(-c3ccc4cn[nH]c4c3)nc(Nc3ccc(N4CCOCC4)cc3)c2n1 [entospletinib]
In short: as §1

Chain of UniProt P00156 (P00156 whole entry, looked up): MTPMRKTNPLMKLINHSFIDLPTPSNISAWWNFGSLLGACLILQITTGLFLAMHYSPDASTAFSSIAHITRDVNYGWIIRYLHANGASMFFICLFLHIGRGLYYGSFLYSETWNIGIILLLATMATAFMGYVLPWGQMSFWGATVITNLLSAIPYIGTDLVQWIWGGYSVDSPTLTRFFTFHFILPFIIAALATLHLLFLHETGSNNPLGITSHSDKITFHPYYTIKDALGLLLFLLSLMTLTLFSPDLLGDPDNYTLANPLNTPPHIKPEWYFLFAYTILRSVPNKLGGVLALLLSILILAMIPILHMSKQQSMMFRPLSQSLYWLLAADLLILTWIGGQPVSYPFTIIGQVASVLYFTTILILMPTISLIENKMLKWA
Chain of UniProt Q9Y314 (Q9Y314 whole entry, looked up): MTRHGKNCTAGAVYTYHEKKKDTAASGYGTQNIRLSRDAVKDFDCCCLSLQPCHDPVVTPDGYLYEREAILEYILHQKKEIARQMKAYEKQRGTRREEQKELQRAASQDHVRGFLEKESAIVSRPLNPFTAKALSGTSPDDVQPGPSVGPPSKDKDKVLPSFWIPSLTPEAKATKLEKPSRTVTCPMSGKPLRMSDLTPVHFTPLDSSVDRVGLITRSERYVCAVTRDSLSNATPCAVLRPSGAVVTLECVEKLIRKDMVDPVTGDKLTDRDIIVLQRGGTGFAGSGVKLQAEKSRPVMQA
Chain of UniProt P53370 (P53370 whole entry, looked up): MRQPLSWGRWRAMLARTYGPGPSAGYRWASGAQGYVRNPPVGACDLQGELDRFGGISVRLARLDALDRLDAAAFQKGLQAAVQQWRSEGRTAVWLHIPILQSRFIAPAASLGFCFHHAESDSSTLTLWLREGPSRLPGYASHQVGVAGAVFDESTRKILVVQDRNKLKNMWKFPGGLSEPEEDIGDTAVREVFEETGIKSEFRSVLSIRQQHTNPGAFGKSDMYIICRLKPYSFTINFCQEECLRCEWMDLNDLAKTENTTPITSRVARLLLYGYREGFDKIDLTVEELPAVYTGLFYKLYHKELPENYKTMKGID
Chain of UniProt Q9Y5A7 (Q9Y5A7 whole entry, looked up): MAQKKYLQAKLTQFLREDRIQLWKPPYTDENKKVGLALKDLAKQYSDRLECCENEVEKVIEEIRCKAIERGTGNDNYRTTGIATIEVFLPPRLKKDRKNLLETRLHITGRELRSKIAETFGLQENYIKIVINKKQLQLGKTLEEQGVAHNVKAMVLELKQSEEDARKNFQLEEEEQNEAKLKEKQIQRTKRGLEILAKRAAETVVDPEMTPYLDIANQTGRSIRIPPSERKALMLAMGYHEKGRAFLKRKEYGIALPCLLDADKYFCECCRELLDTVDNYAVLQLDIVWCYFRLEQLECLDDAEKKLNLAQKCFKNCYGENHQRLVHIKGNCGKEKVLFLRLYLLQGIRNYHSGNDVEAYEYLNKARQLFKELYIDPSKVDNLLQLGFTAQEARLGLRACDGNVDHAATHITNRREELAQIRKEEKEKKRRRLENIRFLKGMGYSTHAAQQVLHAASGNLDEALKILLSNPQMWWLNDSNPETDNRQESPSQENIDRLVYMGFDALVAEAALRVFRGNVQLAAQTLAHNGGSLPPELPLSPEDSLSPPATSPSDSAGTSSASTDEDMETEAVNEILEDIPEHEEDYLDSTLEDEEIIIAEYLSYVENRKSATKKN
Chain of UniProt Q6ZNJ1 (Q6ZNJ1 whole entry, looked up): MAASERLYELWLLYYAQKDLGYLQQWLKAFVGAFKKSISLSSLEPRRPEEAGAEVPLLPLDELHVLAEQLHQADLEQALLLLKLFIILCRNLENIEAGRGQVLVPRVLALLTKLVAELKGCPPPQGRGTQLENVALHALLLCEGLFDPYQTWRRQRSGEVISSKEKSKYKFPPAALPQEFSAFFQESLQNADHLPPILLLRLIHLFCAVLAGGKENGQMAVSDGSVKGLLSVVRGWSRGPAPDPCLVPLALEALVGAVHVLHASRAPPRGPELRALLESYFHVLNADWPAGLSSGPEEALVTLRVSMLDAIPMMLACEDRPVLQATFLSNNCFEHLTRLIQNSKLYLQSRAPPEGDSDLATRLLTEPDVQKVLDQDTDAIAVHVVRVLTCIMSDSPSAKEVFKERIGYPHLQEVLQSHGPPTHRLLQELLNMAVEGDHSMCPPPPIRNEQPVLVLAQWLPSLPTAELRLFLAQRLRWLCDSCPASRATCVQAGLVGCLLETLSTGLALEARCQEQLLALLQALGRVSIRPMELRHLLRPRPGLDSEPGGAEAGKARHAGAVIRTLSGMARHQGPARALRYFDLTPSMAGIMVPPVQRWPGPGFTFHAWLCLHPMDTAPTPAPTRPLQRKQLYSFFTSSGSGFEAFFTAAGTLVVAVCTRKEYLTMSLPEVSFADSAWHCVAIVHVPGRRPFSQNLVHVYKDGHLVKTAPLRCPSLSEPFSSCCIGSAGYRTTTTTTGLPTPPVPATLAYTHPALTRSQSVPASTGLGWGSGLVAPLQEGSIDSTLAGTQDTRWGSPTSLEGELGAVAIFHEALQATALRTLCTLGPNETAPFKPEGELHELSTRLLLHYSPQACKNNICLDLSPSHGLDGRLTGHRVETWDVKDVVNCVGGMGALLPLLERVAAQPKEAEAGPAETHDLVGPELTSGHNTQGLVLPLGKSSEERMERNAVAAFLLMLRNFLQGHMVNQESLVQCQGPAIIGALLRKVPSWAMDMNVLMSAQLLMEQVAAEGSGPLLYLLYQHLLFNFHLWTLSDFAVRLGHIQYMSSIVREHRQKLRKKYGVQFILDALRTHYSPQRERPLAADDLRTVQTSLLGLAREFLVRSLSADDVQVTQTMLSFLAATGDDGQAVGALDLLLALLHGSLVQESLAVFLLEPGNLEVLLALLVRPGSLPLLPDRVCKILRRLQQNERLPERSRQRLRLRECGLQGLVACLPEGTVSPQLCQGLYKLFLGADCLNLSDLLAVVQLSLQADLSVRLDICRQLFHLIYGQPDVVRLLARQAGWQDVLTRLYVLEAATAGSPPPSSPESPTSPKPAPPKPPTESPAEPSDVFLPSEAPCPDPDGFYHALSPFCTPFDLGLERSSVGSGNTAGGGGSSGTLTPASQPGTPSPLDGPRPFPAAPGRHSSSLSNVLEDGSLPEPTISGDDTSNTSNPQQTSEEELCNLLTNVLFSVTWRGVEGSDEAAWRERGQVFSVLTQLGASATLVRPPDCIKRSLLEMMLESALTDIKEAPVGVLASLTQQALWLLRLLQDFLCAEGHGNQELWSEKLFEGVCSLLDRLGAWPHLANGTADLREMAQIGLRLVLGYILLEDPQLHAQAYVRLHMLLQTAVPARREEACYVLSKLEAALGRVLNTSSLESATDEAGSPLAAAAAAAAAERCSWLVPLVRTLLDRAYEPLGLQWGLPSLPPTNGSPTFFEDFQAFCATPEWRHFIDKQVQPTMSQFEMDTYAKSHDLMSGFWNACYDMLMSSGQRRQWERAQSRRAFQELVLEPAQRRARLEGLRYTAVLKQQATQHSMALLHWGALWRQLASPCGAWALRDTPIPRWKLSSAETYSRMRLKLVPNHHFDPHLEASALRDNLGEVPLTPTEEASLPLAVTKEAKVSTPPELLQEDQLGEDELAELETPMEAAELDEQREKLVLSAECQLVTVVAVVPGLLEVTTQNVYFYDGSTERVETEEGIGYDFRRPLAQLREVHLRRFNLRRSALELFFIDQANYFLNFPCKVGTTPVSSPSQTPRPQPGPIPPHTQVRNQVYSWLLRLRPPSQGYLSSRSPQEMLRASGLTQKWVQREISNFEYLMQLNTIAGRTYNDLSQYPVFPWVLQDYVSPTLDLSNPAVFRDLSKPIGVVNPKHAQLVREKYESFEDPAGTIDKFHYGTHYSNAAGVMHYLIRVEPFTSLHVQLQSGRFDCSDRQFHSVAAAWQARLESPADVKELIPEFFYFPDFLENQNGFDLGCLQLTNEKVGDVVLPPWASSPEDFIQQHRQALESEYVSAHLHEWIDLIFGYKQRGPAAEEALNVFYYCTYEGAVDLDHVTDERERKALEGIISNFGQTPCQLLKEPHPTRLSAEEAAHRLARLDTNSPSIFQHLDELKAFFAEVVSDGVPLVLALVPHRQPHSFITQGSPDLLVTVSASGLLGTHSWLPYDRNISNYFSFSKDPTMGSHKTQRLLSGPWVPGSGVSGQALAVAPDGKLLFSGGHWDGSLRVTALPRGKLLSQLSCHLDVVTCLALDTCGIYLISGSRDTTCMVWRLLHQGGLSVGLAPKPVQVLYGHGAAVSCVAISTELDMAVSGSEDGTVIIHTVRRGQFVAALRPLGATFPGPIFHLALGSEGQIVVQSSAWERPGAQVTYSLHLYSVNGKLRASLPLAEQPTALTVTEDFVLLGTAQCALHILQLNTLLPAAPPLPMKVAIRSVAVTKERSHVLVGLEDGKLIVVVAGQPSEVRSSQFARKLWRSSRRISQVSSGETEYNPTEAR
Chain of UniProt Q9H3P2 (Q9H3P2 whole entry, looked up): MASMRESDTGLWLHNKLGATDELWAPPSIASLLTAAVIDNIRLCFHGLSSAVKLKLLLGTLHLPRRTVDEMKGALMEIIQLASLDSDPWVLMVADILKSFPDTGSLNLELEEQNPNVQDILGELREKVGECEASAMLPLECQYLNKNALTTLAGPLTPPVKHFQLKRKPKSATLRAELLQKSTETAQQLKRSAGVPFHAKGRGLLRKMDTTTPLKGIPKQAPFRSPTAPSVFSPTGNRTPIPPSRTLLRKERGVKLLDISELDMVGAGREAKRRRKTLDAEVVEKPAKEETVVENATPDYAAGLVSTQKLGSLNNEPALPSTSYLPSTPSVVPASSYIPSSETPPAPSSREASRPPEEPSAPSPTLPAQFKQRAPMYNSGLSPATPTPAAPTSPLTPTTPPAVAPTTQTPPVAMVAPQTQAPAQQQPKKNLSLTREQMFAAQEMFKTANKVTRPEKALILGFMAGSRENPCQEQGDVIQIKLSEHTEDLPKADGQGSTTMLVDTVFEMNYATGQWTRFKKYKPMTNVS
Chain of UniProt Q9BPZ3 (Q9BPZ3 whole entry, looked up): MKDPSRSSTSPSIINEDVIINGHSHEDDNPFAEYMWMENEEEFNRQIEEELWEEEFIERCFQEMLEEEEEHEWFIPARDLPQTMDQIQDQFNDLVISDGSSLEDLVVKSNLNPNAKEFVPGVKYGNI

Target | log2 fold change [1] | log2 fold change (vorinostat) | log2 fold change (silmitasertib) | log2 fold change [2] | log2 fold change (entospletinib)
PAIP2 (UniProt Q9BPZ3) | 0.033 | 0.054 | -0.052 | -0.025 | -0.027
NUP133 (UniProt Q8WUM0) | 0.045 | -0.195 | 0.052 | 0.011 | -0.033
NDUFA4 (UniProt O00483) | -0.041 | -0.017 | -0.004 | 0.01 | -0.029
NUMB (UniProt P49757) | 0 | -0.315 (active) | -0.014 | -0.066 | 0
NIPBL (UniProt Q6KC79) | -0.024 | -0.357 (active) | 0.101 | -0.005 | 0.071
N4BP2 (UniProt Q86UW6) | -0.075 | -0.369 (active) | -0.004 | -0.001 | -0.029
NELFA (UniProt Q9H3P2) | -0.057 | -0.309 (active) | -0.004 | 0.008 | -0.027
OCRL (UniProt Q01968) | 0.134 | -0.43 (active) | 0.032 | 0.019 | -0.032
OTC (UniProt P00480) | 0.097 | 0.087 | -0.029 | -0.157 | -0.028
NUP98 (UniProt P52948) | 0.021 | -0.231 (active) | 0.001 | 0.001 | -0.012
MT-CYB (UniProt P00156) | -0.064 | 0.158 | 0.031 | 0.118 | 0.174
MSH6 (UniProt P52701) | 0.008 | -0.287 (active) | 0.063 | 0.016 | -0.012
NDUFAF5 (UniProt Q5TEU4) | -0.023 | 0.065 | 0.002 | -0.006 | -0.046
MYD88 isoform 6 (UniProt Q99836) | -0.005 | -0.366 (active) | 0.023 | -0.05 | 0.033
NEBL isoform 2 (UniProt O76041) | -0.019 | 0.146 | -0.019 | -0.016 | -0.01
NOB1 (UniProt Q9ULX3) | 0.017 | -0.128 | 0.048 | -0.024 | 0.024
PAXBP1 (UniProt Q9Y5B6) | 0.02 | -0.146 | -0.019 | -0.02 | -0.043
NDUFS1 isoform 2 (UniProt P28331) | -0.006 | 0.118 | 0.032 | -0.052 | -0.014
NPLOC4 isoform 2 (UniProt Q8TAT6) | 0 | 0.028 | -0.016 | 0.018 | 0.031
MYO9A isoform 4 (UniProt B2RTY4) | -0.051 | 0.084 | -0.019 | -0.03 | 
NUB1 (UniProt Q9Y5A7) | -0.004 | -0.333 (active) | -0.027 | 0.031 | 0.001
PAN2 isoform 2 (UniProt Q504Q3) | 0.11 | -0.097 | 0.038 | -0.056 | 0.038
NUP210 (UniProt Q8TEM1) | -0.006 | 0.276 (active) | 0.022 | -0.013 | -0.038
MT-ND1 (UniProt P03886) | 0.002 | 0.072 | 0.033 | 0.015 | 0.121
MTFP1 (UniProt Q9UDX5) | -0.04 | 0.102 | -0.007 | 0.02 | -0.009
PANK4 (UniProt Q9NVE7) | 0.012 | -0.423 (active) | -0.03 | 0.055 | 0.035
PAK4 (UniProt O96013) | -0.003 | -0.458 | -0.038 | 0.028 | 0.05

Target | log2 fold change [1] | log2 fold change (vorinostat) | log2 fold change (silmitasertib) | log2 fold change [2] | log2 fold change (entospletinib)
NARF (UniProt Q9UHQ1) | -0.05 | -0.243 (active) | -0.016 | -0.008 | -0.054
OSBPL3 isoform 2 (UniProt Q9H4L5) | -0.087 | -0.36 (active) | 0.402 (active) | 0.062 | 0.052
PAK1 (UniProt Q13153) | 0.008 | 0.13 | -0.046 | -0.001 | 0.051
NUP205 (UniProt Q92621) | 0.003 | -0.335 (active) | 0.037 | 0.001 | 0.005
MYO1C (UniProt O00159) | -0.017 | -0.171 | 0.015 | 0.11 | 0.033
NFKBIB (UniProt Q15653) | -0.052 | -0.204 | 0.04 | 0.024 | 0
MYO10 (UniProt Q9HD67) | 0.401 | -0.038 | 0 | 0.159 | 
NOSIP (UniProt Q9Y314) | -0.015 | -0.809 (active) | -0.047 | 0.002 | 0.013
NCK1 (UniProt P16333) | 0.048 | -0.281 (active) | 0.01 | -0.014 | 0.019
N6AMT1 (UniProt Q9Y5N5) | -0.043 | 0.076 | -0.025 | -0.007 | -0.011
MYCBP2 (UniProt O75592) | 0.031 | -0.223 (active) | -0.002 | 0.007 | -0.002
ORC5 (UniProt O43913) | 0.023 | -0.377 (active) | 0.072 | 0.011 | 0.066
NUDT6 (UniProt P53370) | 0.128 | 0.038 | -0.096 | 0.02 | -0.225
NFIC (UniProt P08651) | 0.063 | -0.083 | -0.026 | -0.032 | -0.025
NUP160 (UniProt Q12769) | -0.036 | -0.291 (active) | 0.082 | 0.022 | 0.009
NOA1 (UniProt Q8NC60) | 0.065 | -0.411 (active) | 0.049 | 0.048 | -0.008
NGLY1 (UniProt Q96IV0) | -0.014 | -0.29 (active) | 0.041 | 0.018 | 0.034
NACC1 (UniProt Q96RE7) | -0.014 | -0.231 (active) | 0.024 | -0.004 | -0.036
PBK (UniProt Q96KB5) | -0.029 | -0.269 (active) | 0.013 | -0.021 | 0.035
NAT1 (UniProt P18440) | -0.049 | 0.144 | 0.275 (active) | 0.032 | -0.04
NBN (UniProt O60934) | -0.009 | -0.21 (active) | 0.023 | -0.008 | -0.005
NCAPD2 (UniProt Q15021) | -0.01 | -0.332 (active) | 0.01 | -0.005 | -0.001
MRPL53 (UniProt Q96EL3) | -0.052 | -0.119 | 0.042 | -0.024 | 0.033
NUP188 (UniProt Q5SRE5) | -0.002 | -0.36 (active) | 0.073 | -0.009 | -0.003
NBEAL2 (UniProt Q6ZNJ1) | -0.025 | -0.341 (active) | 0.047 | 0.02 | 0.026
NIPSNAP3A (UniProt Q9UFN0) | 0.03 | 0.136 | -0.061 | 0.017 | -0.021
NF1 (UniProt P21359) | 0.03 | -0.634 (active) | 0.037 | 0.01 | 0.025
